Laboratory results from paper PMC8384837, “Expanding the binding specificity for RNA recognition by a PUF domain”.
Where a chain is given by its changes, count along the chain named.

Experiments:
Test in all cases: yeast three-hybrid, YBZ-1, SC-Leu-His + 0.5 mM 3-AT, 4 days
Conditions in all cases: tags: N-Gal4 AD-HA kept; label: inside an RPR1-promoter hybrid RNA with tandem MS2 sites; ssRNA
PUM1 PUF domain R6-YWR = target: T1, PUM1 PUF domain R6-YWR (Homo sapiens, UniProt Q14671 828-1176, N1043Y;Y1044W;Q1047R)
T1 sequence: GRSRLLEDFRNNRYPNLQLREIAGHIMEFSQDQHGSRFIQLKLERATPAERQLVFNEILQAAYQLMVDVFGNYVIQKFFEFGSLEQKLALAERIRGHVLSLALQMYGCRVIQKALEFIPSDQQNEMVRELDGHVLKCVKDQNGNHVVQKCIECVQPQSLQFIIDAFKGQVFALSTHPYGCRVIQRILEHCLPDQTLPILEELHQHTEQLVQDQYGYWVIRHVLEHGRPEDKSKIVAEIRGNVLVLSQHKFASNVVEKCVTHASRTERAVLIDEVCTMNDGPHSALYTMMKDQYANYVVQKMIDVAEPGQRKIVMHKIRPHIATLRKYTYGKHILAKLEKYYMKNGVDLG
Summary of the method: (§1)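 The interaction score is the logarithmic change in variant frequency from input to selection. It uses log2, with a pseudocount of 1 for absent variants, and frequencies came from PCR-amplified, Illumina-sequenced repeat regions. The libraries were Pumilio-1 PUF domains randomized at the three base-contacting residues per repeat, co-expressed with matching RNA elements in strain YBZ-1 (LexA–MS2 coat fusion, HIS3 reporter). Plating lasted four days on SC-Leu (input) or SC-Leu-His + 0.5 mM 3-AT (selection).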

PUM1 PUF domain R3-CRL = PUM1 PUF domain R3-CRL (Homo sapiens, UniProt Q14671 828-1176, Q939L)
Summary of the method: as §1

PUM1 PUF domain R3-IRG = PUM1 PUF domain R3-IRG (Homo sapiens, UniProt Q14671 828-1176, C935I;Q939G)
Summary of the method: as §1

PUM1 PUF domain R1-GKK = PUM1 PUF domain R1-GKK (Homo sapiens, UniProt Q14671 828-1176, S863G;R864K;Q867K)
Summary of the method: as §1

PUM1 PUF domain R1-RQS = PUM1 PUF domain R1-RQS (Homo sapiens, UniProt Q14671 828-1176, S863R;R864Q;Q867S)
Chain of PUM1 PUF domain R1-RQS (Q14671 828-1176 S863R/R864Q/Q867S): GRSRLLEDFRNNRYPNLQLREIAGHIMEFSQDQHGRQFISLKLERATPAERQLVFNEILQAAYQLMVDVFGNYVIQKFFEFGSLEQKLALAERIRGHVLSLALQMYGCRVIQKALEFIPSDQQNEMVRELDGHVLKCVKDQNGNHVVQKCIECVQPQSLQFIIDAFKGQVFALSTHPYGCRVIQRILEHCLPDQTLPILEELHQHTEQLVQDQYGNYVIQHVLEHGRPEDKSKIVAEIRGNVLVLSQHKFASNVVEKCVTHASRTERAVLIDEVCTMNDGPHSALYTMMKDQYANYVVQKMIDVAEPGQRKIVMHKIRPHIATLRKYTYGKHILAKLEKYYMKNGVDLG
Summary of the method: as §1

PUM1 PUF domain R8-PWT = PUM1 PUF domain R8-PWT (Homo sapiens, UniProt Q14671 828-1176, N1122P;Y1123W;Q1126T)
Summary of the method: as §1

PUM1 PUF domain R3-IYR = PUM1 PUF domain R3-IYR (Homo sapiens, UniProt Q14671 828-1176, C935I;R936Y;Q939R)
Summary of the method: as §1

PUM1 PUF domain R5-QMW = PUM1 PUF domain R5-QMW (Homo sapiens, UniProt Q14671 828-1176, C1007Q;R1008M;Q1011W)
Chain of PUM1 PUF domain R5-QMW (Q14671 828-1176 C1007Q/R1008M/Q1011W): as the sequence (Q14671 828-1176 S863R/R864Q/Q867S) above, with R36S, Q37R, S40Q, C180Q, R181M, Q184W counted along it
Summary of the method: as §1

PUM1 PUF domain R6-MYV = target: T2, PUM1 PUF domain R6-MYV (Homo sapiens, UniProt Q14671 828-1176, N1043M;Q1047V)
T2 sequence: T1 sequence with Y216M, W217Y, R220V
Summary of the method: as §1

PUM1 PUF domain R3-LFI = PUM1 PUF domain R3-LFI (Homo sapiens, UniProt Q14671 828-1176, C935L;R936F;Q939I)
Summary of the method: as §1

In the case of “GGCUAGAACUAGUGGAUCCCCCGGCGCCCGGCGGCUCGAGCCCGGGUAAGUGAAAAUAGUCUGCAUGCCGCCGGGCGCCAUGCCUGCAGGUCGACUCUAGAAAACAUG”, the binding signal (PUM1 PUF domain R6-YWR) is reported as 6.63 log2 enrichment (interaction score).
In the case of “GGCUAGAACUAGUGGAUCCCCCGGCGCCCGGCGGCUCGAGCCCGGGUAAGUGUAAUUAGUCUGCAUGCCGCCGGGCGCCAUGCCUGCAGGUCGACUCUAGAAAACAUG”, the binding signal (PUM1 PUF domain R3-CRL) is reported as 1.88 log2 enrichment (interaction score) and the binding signal (PUM1 PUF domain R3-IRG) is reported as 0.44 log2 enrichment (interaction score).
In the case of “GGCUAGAACUAGUGGAUCCCCCGGCGCCCGGCGGCUCGAGCCCGGGUAAGUGUAAAUGGUCUGCAUGCCGCCGGGCGCCAUGCCUGCAGGUCGACUCUAGAAAACAUG”, the binding signal (PUM1 PUF domain R1-GKK) is reported as 3.39 log2 enrichment (interaction score).
With “GGCUAGAACUAGUGGAUCCCCCGGCGCCCGGCGGCUCGAGCCCGGGUAAGUGUAAAUUGUCUGCAUGCCGCCGGGCGCCAUGCCUGCAGGUCGACUCUAGAAAACAUG” the binding signal (PUM1 PUF domain R1-RQS) was 3.04 log2 enrichment (interaction score) and the binding signal (PUM1 PUF domain R1-GKK) was 5.09 log2 enrichment (interaction score).
“GGCUAGAACUAGUGGAUCCCCCGGCGCCCGGCGGCUCGAGCCCGGGUAAGCGUAAAUAGUCUGCAUGCCGCCGGGCGCCAUGCCUGCAGGUCGACUCUAGAAAACAUG” was tested, and the binding signal (PUM1 PUF domain R8-PWT) was 3.16 log2 enrichment (interaction score).
“GGCUAGAACUAGUGGAUCCCCCGGCGCCCGGCGGCUCGAGCCCGGGUAAGUGUAAGUAGUCUGCAUGCCGCCGGGCGCCAUGCCUGCAGGUCGACUCUAGAAAACAUG” was tested, and the binding signal (PUM1 PUF domain R3-IYR) was 5.62 log2 enrichment (interaction score), the binding signal (PUM1 PUF domain R3-CRL) was 0.83 log2 enrichment (interaction score) and the binding signal (PUM1 PUF domain R3-IRG) was 3.97 log2 enrichment (interaction score).
“GGCUAGAACUAGUGGAUCCCCCGGCGCCCGGCGGCUCGAGCCCGGGUAAGUGUUAAUAGUCUGCAUGCCGCCGGGCGCCAUGCCUGCAGGUCGACUCUAGAAAACAUG” was tested, and the binding signal (PUM1 PUF domain R5-QMW) was 0.66 log2 enrichment (interaction score).
“GGCUAGAACUAGUGGAUCCCCCGGCGCCCGGCGGCUCGAGCCCGGGUAAGUGUAAAUAGUCUGCAUGCCGCCGGGCGCCAUGCCUGCAGGUCGACUCUAGAAAACAUG” was tested, and the binding signal (PUM1 PUF domain R6-MYV) was 2.31 log2 enrichment (interaction score), the binding signal (PUM1 PUF domain R3-IYR) was 4.02 log2 enrichment (interaction score) and the binding signal (PUM1 PUF domain R8-PWT) was 1.25 log2 enrichment (interaction score). The binding signal (PUM1 PUF domain R3-CRL) was 2.25 log2 enrichment (interaction score), the binding signal (PUM1 PUF domain R3-LFI) was 3.78 log2 enrichment (interaction score) and the binding signal (PUM1 PUF domain R6-YWR) was 5.79 log2 enrichment (interaction score).
With “GGCUAGAACUAGUGGAUCCCCCGGCGCCCGGCGGCUCGAGCCCGGGUAAGUGUGAAUAGUCUGCAUGCCGCCGGGCGCCAUGCCUGCAGGUCGACUCUAGAAAACAUG” the binding signal (PUM1 PUF domain R5-QMW) was 2.85 log2 enrichment (interaction score).
